This is an account of results in PubChem BioAssay AID488890 (Southern Research Specialized Biocontainment Screening …, 2010).

Screen size: about 320,000 compounds; about 1,300 (0.41%) were called active. Another 3% or so got no clear call; they are omitted. No rule for the calls is given here. The list is a sample of the results. Potency and affinity values are given separately.

This assay can be described thus: growth inhibition of non-replicating M. tuberculosis (AID 488890).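 Also: plate controls were DMSO cells for no effect and high antibiotic wells for full effect.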 The conditions noted are these: Mycobacterium tuberculosis non-replicating, at 25 µM, stronger effect = higher value.
For the compound `COc1ccc(N2CCN(CCCNC(=O)Nc3ccccc3)CC2)cc1`, the inhibition is 38.1%.

`COc1ccc(NC(=O)NCCN2CCN(c3cccc(Cl)c3)CC2)cc1`: the inhibition came out at 31.4%.

For `CC1(C)CC(=O)C2=C(C1)N(c1ccc(F)cc1)C(=O)C2(O)C(F)(F)F` (configuration not stated), the inhibition was -0.41%.

As to `Cc1cc(C(=O)Nn2cnc3ccccc3c2=O)ccc1[N+](=O)[O-]`, the inhibition was -2.65%.

Consider `Cn1c(=O)c([N+](=O)[O-])c(NCCc2ccccc2)c2ccccc21`, for which the inhibition came to 30.3%.

As for `CC(C)c1c(C(=O)N/N=C/c2ccc(OCc3ccc(F)cc3)cc2)nnn1-c1nonc1N`, the inhibition is 1.61%.

With `CCOC(=O)C(CN1CCCC1)c1ccccc1` (configuration not stated), the inhibition was 4.41%.

For `CCCCOc1ccc(C(O)C(CN2CCCCC2)c2ccccc2)cc1` (configuration not stated), the inhibition was 12.8%.

As for `CC(CN1CCCC1)OC(=O)C(c1ccccc1)c1ccccc1` (configuration not stated), the inhibition is 10.8%.

For the compound `CCC(C(=O)c1ccc(O)cc1)c1ccccc1` (configuration not stated), the inhibition came out at 21.7%.

For the compound `CN(C)CC(c1ccccc1)c1ccccc1`, the inhibition was -13.3%.

Turning to `CCOc1ccc(C(=O)C(c2ccccc2)N2CCOCC2)cc1` (configuration not stated), the inhibition was found to be 56.8%.

Consider `CCCOc1ccc(C(=O)C(c2ccccc2)N2CCOCC2)cc1` (configuration not stated), for which the inhibition turned out to be 33.3%.

As for `CCOc1ccc(C(O)C(CN2CCOCC2)c2ccccc2)cc1` (configuration not stated), the inhibition is -1.32%.

For the compound `CCCCN(C(=O)Cc1ccc2c(c1)OCCO2)c1c(N)n(CCC)c(=O)[nH]c1=O`, the inhibition is -17.1%.

For the compound `O=C(NCC(=O)N1CCN(C(c2ccccc2)c2ccccc2)CC1)c1ccc(Br)o1`, the inhibition is 13.5%.

As to `CCOc1ccc2nc(SCC(=O)N3CCN(C(=O)c4ccco4)CC3)sc2c1`, the inhibition was found to be 28.7%.

Consider `C/C(=N/NC(=O)c1cnccn1)c1ccncc1`, for which the inhibition is -12.7%.

`Cc1nc(Cl)c(S(N)(=O)=O)c(C)c1Cl`: the inhibition was -6.51%.

For the compound `CC(C)Sc1nc2[nH]ncc2c(=O)[nH]1`, the inhibition is -7.65%.

For `O=C(NCCO)c1ccc2c(c1)S(=O)(=O)c1ccccc1C2=O`, the inhibition was -6.47%.

As to `Cc1ccc(S(=O)(=O)NC(=O)c2ccccc2F)cc1`, the inhibition was -3.32%.

As to `CCCOc1cccc(C(=O)NCCNC(=O)c2ccco2)c1`, the inhibition is -5.82%.

`N#Cc1ccccc1Cn1c(=O)n(CCC(=O)NCc2ccco2)c(=O)c2ccccc21`: the inhibition came to 0.99%.

With `CCC1(CC)C(=O)NN(c2ccccc2)C1=O`, the inhibition is -21.9%.

On to `O=C(CCNC(=O)Cn1ccc2ccccc2c1=O)NCCN1CCc2ccccc2C1`, for which the inhibition was 19.7%.

For the compound `O=C(C1=NN[C@@H]2C(=O)N(c3cccc(C(F)(F)F)c3)C(=O)[C@H]12)c1ccc2ccccc2n1`, the inhibition is -0.67%.

Regarding `COc1ccc(C(O)(C2CCCCC2)C(CN2CCCC2)c2ccccc2)cc1` (configuration not stated), the inhibition came out at 47%.

For the compound `COc1ccc(C(=O)C(c2ccccc2)N2CCOCC2)cc1` (configuration not stated), the inhibition was 18.6%.

Take `COc1ccc(C2C(C(=O)N3CCN(c4ccccc4)CC3)c3ccccc3C(=O)N2C)cc1` (configuration not stated): the inhibition was determined as 16.5%.

As to `Cc1ccc(S(=O)(=O)N2CCCCC2C(=O)Nc2ccc(N(C)C)cc2)cc1` (configuration not stated), the inhibition came out at 20%.

Turning to `Cc1cc(NC(=O)c2cccs2)n(-c2nc3ccccc3[nH]2)n1`, the inhibition amounted to 76.4%.

With `CCOC(=O)C(=O)Nc1cc(C)nn1-c1nc2ccccc2[nH]1`, the inhibition came out at 73.2%.

In the case of `Cc1cc(Nc2ccccc2)n(-c2ccc(Br)cc2)n1`, the inhibition was determined as 66.6%.

On to `COc1cccc(OC)c1C(=O)Nc1cc(C)nn1-c1nc2ccccc2[nH]1`, for which the inhibition stood at 20.1%.

Take `Cc1cc(NC(=O)c2ccccc2)n(-c2nc3ccccc3[nH]2)n1`: the inhibition was found to be 49.6%.

In the case of `Cc1cc(Nc2ccccc2)n(-c2ccccc2)n1`, the inhibition was 6.71%.

As for `Cc1cc(NC(=O)c2ccc(F)cc2F)n(-c2nc3ccccc3[nH]2)n1`, the inhibition is 14.7%.

For `Cc1cc(NC(=O)c2c(F)cccc2F)n(-c2nc3ccccc3[nH]2)n1`, the inhibition came to 76.6%.

Take `Cc1ccsc1C(=O)N1CCC(N2CCC(C(=O)NCC3CCCO3)CC2)CC1` (configuration not stated): the inhibition came out at 1.59%.

For the compound `C[C@H](NC(=O)[C@@H]1CSC2c3ccccc3C(=O)N21)C(=O)NC1CCCC1` (some centres not stated), the inhibition was -7.65%.

Turning to `CCc1ccc(OCC(=O)O/N=C(\N)c2ccncc2)cc1`, the inhibition is 35.7%.

For `COc1ccc(N2CCN(CC(O)COCc3ccccc3)CC2)cc1` (configuration not stated), the inhibition was -6.85%.

On to `Cc1cc(Nc2nc3ccccc3[nH]c2=O)n(-c2ccccc2)n1`, for which the inhibition was 3.53%.

With `Cc1cc(NC(=O)CC#N)n(-c2nc3ccccc3[nH]2)n1`, the inhibition was -8.39%.

For the compound `Cc1cc(F)ccc1NC(=O)c1cc(S(=O)(=O)N2CCCC2)cn1C`, the inhibition was -14.1%.

In the case of `O=[N+]([O-])c1ccc(-c2nc(-c3ccncc3)no2)cc1`, the inhibition was -0.83%.

Consider `O=[N+]([O-])c1cccc(-c2nc(-c3ccncc3)no2)c1`, for which the inhibition was found to be 1.9%.

For `COc1ccc(Oc2cccc(Cl)c2CNC(=O)c2ccccc2C(=O)O)cc1`, the inhibition is 22.3%.

For the compound `CC1=Nc2ccccc2/C1=C/c1sc(=O)n(CC(=O)N2CCCC2)c1O`, the inhibition was determined as 24%.

As to `CC1=Nc2ccccc2/C1=C/c1c(O)n(C)c(=O)[nH]c1=O`, the inhibition stood at 3.78%.

In the case of `COc1ccc(NC(=O)CN(C)C(=O)c2ccccc2Sc2ncnc3sc(C)c(C)c23)cc1`, the inhibition was found to be 19.2%.

Turning to `CC(C)(C)C(=O)CN1C(=O)NC(c2ccccc2)(c2ccccc2)C1=O`, the inhibition amounted to 0.55%.

Consider `CCCCCOC(=O)C1=C(C)Nc2ncnn2C1c1cccs1` (configuration not stated), for which the inhibition amounted to 21.8%.

With `COc1ccc(CNC(=O)[C@H](C)NC(=O)[C@@H]2Cc3ccccc3CN2)cc1`, the inhibition stood at 1.37%.

For the compound `CC(OC(=O)CCCSc1nc2ccccc2s1)C(=O)NC(N)=O` (configuration not stated), the inhibition was 68.6%.

Turning to `CCNC(=O)NC(=O)C(C)OC(=O)CCCc1nc2ccccc2s1` (configuration not stated), the inhibition is 65.1%.

Turning to `Cc1c(Cl)cccc1NC(=O)CSc1nncn1-c1cccnc1`, the inhibition amounted to 2.49%.

On to `O=c1nc(-c2ccccc2)c2ccccc2[nH]1`, for which the inhibition was -10.3%.

As to `O=c1cc(-c2ccccc2)[nH]c2ccccc12`, the inhibition worked out at 14.9%.

On to `CC(C)CN(C(=O)Cn1nnc(-c2ccc(F)cc2)n1)C1CCS(=O)(=O)C1` (configuration not stated), for which the inhibition is 2.71%.

On to `CCOC(=O)c1c(-c2cccc([N+](=O)[O-])c2)csc1N`, for which the inhibition was 39.4%.

Turning to `CCOC(=O)c1cc(-c2cccc([N+](=O)[O-])c2)n[nH]1`, the inhibition was -6.3%.

Turning to `COc1cccc(C(=O)Nc2ccc(-n3nncc3C(C)(C)C)cc2)c1`, the inhibition is 9.74%.

Take `COc1cccc(-n2nnnc2SCC(=O)NC2CCCC2)c1`: the inhibition was 7.16%.

As for `COc1cccc(Oc2nnnn2-c2ccccc2)c1`, the inhibition came out at 6.02%.

For the compound `C=C(C(=O)Oc1ccccc1C(C)(C)C)c1ccccc1`, the inhibition came to 36.4%.

On to `COC(=O)c1ccc2c(=O)n(CCCCCC(=O)O)c(=O)[nH]c2c1`, for which the inhibition is -11.8%.

`CC(NC(=O)c1cccc(S(=O)(=O)N(C)C)c1)C1CC2CCC1C2` (configuration not stated): the inhibition was -2.47%.

For `CC(NC(=O)c1ccc(F)cc1F)C1CC2CCC1C2` (configuration not stated), the inhibition was 77.7%.

As for `CC(NC(=O)CCC(=O)c1ccc(F)cc1)C1CC2CCC1C2` (configuration not stated), the inhibition is 11.8%.

`CC(NC(=O)COC(=O)c1ccccc1F)C1CC2CCC1C2` (configuration not stated): the inhibition turned out to be 71%.

By inhibition is commonly meant the drop in the measured response relative to a control, in per cent.
